Sampled rows, rich in hits. Any-hit rate of the full collection: about 4.7%.
Calb FLC – C. albicans growth modulation with fluconazole; growth inhibition, % (test concentration not listed); C. albicans CaCi-2 (fluconazole-resistant clinical isolate) + fluconazole, Alamar Blue growth, 48 h; 0.57% of 300,000 active; AID 1979;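 active = growth inhibition above about 58% in most replicates, limit read from the data, passing the limit was not always enough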;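 also: all wells also contain fluconazole at 8 µg/ml as a sub-toxic cotreatment; 0% = median of DMSO wells and 100% = median of geldanamycin control wells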
tim10-1 inh – tim10-1 yeast growth inhibition. S. cerevisiae tim10-1 ts strain growth, BacTiter-Glo, 24 h. inhibition, % at 20 µM. 2.2% of 330,000 active;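 active = inhibition of at least 40%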;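 also: mutant grown at 25 °C; 0% = DMSO wells with yeast and 100% = wells holding no yeast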
PfHsp90 set2 – reduces growth (ATP signal) of yeast expressing P. falciparum Hsp90; S. cerevisiae expressing PfHsp90, BacTiter-Glo ATP, 48 h; yeast lacking PDR1 and PDR3 efflux regulators; inhibition, % at 9.4 µM; 0.32% of 310,000 active;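 active = every replicate shows inhibition above about 80%, whatever the replicate mean, limit read from the data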;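 also: 0% = DMSO neutral controls and 100% = 20 µM radicicol positive controls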
SKKanGAS inh – inhibitors of SKKanGAS S. pyogenes growth in kanamycin (SK-promoter or general growth effect) | BacTiter-Glo, 6 h | inhibition, % at 7.5 µM | 1.3% of 300,000 active;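 active = mean replicate score, as percent of positive control median, at least 50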;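 also: strain carries kanamycin resistance gene driven by streptokinase promoter and grows in 40 µg/ml kanamycin; loss of luminescence reflects streptokinase promoter inhibition or plain growth inhibition; 0% = median of DMSO wells and 100% = positive control at its reference dose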
tim23-1 inh – inhibits growth of tim23-1 mutant yeast; S. cerevisiae tim23-1 growth, BacTiter-Glo luminescence, 24 h; inhibition, % at 20 µM; 1.3% of 330,000 active; AID 463212;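 active = growth inhibition of the mutant yeast at or above 50%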;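 also: temperature-sensitive mutant grown at 25 °C; plate controls were DMSO-treated mutant yeast for no effect and medium wells lacking yeast for full effect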
TIM10 inh – inhibits growth of TIM10 yeast strain; AID 463195; S. cerevisiae TIM10 strain growth, BacTiter-Glo luminescence, 24 h; 1.4% of 330,000 active; inhibition, % at 10 µM;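 active = inhibition of 40% or more at the single tested concentration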;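 also: wild-type TIM10 isogenic control strain grown at permissive 25 °C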
tim10-1 confirm – confirmation of tim10-1 mutant yeast growth inhibitors; shares compounds with tim10-1 inh; S. cerevisiae tim10-1 ts strain growth, BacTiter-Glo, 24 h; inhibition, % at 20 µM; 56% of 7,400 active; AID 463213;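 active = inhibition of yeast growth at or above a set limit in either of two repeat tests at 20 µM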;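 also: tim10-1 mutant grown at permissive 25 °C to find synthetic lethal compounds; 0% = DMSO yeast wells and 100% = medium wells without yeast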
Active calls of the source: *; ? = inconclusive; / = no result given.

SMILES | Calb FLC | tim10-1 inh | PfHsp90 set2 | SKKanGAS inh | tim23-1 inh | TIM10 inh | tim10-1 confirm
Oc1ccc(-c2nnc(SCC3CCCCC3)o2)cc1 | 2.2 | 43.9* | / | -1.7 | 22.2 | 32.3 | 28.3
CC(C)c1ccc(/C=N/Nc2ccc(C(=O)O)cc2)cc1 | ? | 10.6 | -29.1 | -10.9 | 30.3 | 18.8 | /
Clc1ccc(-c2cc3ccccc3nc2N2CCOCC2)cc1 | -45.4 | 7.4 | -102.0 | 12.7 | 25.1 | 18.6 | /
CCCn1c(/C=N/Nc2nc3ccccc3[nH]2)nc2ccccc21 | / | / | -10.0 | / | / | / | /
Cc1ccccc1C(=O)Oc1cc(N)n(S(=O)(=O)c2ccccc2)n1 | 40.9 | 48.1* | -6.6 | 2.4 | 21.9 | 30.7 | 26.7
COc1cc(/C=C2\SC(=O)N(CCN)C2=O)ccc1OS(=O)(=O)c1cc(C)ccc1C | 1.3 | / | 5.5 | 3.6 | / | / | /
C#CCN(C)CC/C=C1\c2ccccc2CSc2ccccc21 | / | 44.1* | 5.0 | 37.4 | 19.7 | 16.7 | 17.1
COc1ccc(CCNC(=S)NC(=O)c2cccc([N+](=O)[O-])c2)cc1OC | 8.6 | 41.2* | -0.3 | 1.6 | 37.3 | 24.1 | 26.9
COc1ccc(/C=N/Nc2ncnc3sc4c(c23)CCCC4)cc1OC | 2.9 | 40.8* | -14.3 | 1.6 | 10.7 | 25.9 | 17.9
CCCn1c(=O)c(C(=O)NNC(=O)Cc2ccccc2)c(O)c2ccccc21 | -1.3 | -27.6 | -6.4 | 36.3 | -17.9 | 3.6 | /
CC1(C)NC(=O)N(CC(=O)N2CCN(c3cccc(Cl)c3)CC2)C1=O | / | 1.6 | 9.4 | / | 2.3 | -5.8 | /
O=C(CCNS(=O)(=O)c1ccccc1F)N1CCN(C/C=C/c2ccccc2)CC1 | -5.3 | 1.6 | 0.2 | -3.3 | 8.8 | -0.5 | /
O=C(Cn1cnc2ccccc2c1=O)c1ccc(OC(F)F)cc1 | 0.3 | 18.9 | 17.7 | -26.4 | 43.1 | 20.5 | /
O=C(NC(=S)NC1CCCCCCCCCCC1)c1cccnc1 | 1.6 | 6.8 | / | 1.7 | 11.5 | -36.9 | /
Cc1cc(C)cc(NC(=O)c2ccc(Cn3nc(C)c(Cl)c3C)o2)c1 | 23.0 | 40.7* | -38.1 | 15.2 | 34.6 | 36.3 | 30.1*
Cc1nc2ccccc2n1Cc1ccccc1 | -19.0 | 4.7 | 4.0 | -1.5 | 2.4 | 7.2 | /
CC1=CSC2=NC(=O)/C(=C\c3cccn3-c3ccccc3)C(=N)N12 | -3.5 | 21.6 | -69.3 | -10.2 | -8.0 | 13.6 | /
CCOC(=O)c1c(NC(=O)CSc2nnc(CNc3ccc(OC)cc3)n2C)sc(C)c1C | 7.5 | 40.6* | / | 12.7 | 33.4 | 4.7 | 13.3
CC(C)Cc1nc(N2CCN(C(=O)C(C)C)CC2)c(C#N)c2c1CCC2 | -4.5 | 18.9 | 4.7 | -2.6 | 30.7 | 12.1 | /
CC(=O)n1cc(CO)c2ccccc21 | -2.7 | -12.6 | -25.2 | 1.2 | 2.3 | -2.1 | /
C/C(=N/NC(=O)c1ccc(C(C)(C)C)cc1)c1ccccn1 | -7.4 | 47.0* | -18.2 | 105.7* | 40.6 | 3.8 | 15.0
COCCN(Cc1ccccc1)C(=S)Nc1ccc(OC(F)F)cc1 | 11.8 | 43.1* | 12.4 | -0.6 | 30.5 | 23.5 | 26.5
NC(=O)c1ccccc1NC(=O)c1ccoc1 | 3.1 | 10.4 | 0.1 | 23.9 | 9.2 | 16.8 | /
CC(C)Nc1nc(NNc2nc(Cl)nc(NC(C)(C)C)n2)nc(NC(C)C)n1 | -13.6 | -5.0 | / | -4.0 | -4.7 | -13.7 | /
O=c1c2[nH]c3ccccc3c2ncn1C1CCCCC1 | -1.6 | 5.6 | / | -3.0 | 19.9 | -5.0 | /
SMILES | Calb FLC | tim10-1 inh | PfHsp90 set2 | SKKanGAS inh | tim23-1 inh | TIM10 inh | tim10-1 confirm
NS(=O)(=O)c1ccc(N2CCN(C(=O)C3COc4ccccc4O3)CC2)nc1 (stereo not given) | / | -23.9 | / | / | -6.0 | -7.0 | /
Cc1ccnc(OC(C(=O)O)C(OCc2ccccc2)(c2ccc(F)cc2)c2ccc(F)cc2)n1 (stereo not given) | 0.7 | -4.7 | -2.0 | 16.8 | 3.2 | 6.7 | /
CCSc1nc2ccccc2n1CC(N)=O | ? | 6.4 | / | -3.5 | 2.2 | -10.0 | /
CCc1nc(N)nc(N)c1-c1ccc(NCCN)c([N+](=O)[O-])c1 | / | / | -4.0 | / | / | / | /
CCOC(=O)c1c(C)[nH]c(=S)c(C#N)c1-c1ccc(Cl)cc1 | 16.9 | 54.4* | -17.3 | 17.3 | 35.8 | 20.7 | 27.6
CCn1nc(NS(=O)(=O)c2ccc(C)cc2)c2cc3ccccc3nc21 | 39.5 | 43.8* | 3.4 | 5.4 | 34.0 | -8.8 | -9.4
O=C(NCCO)c1cccc(Nc2nc(-c3ccccc3)c3cc(Cl)ccc3n2)c1 | 36.9 | 44.7* | 0.7 | 15.2 | 36.4 | 21.6 | 25.9
COc1ccccc1CCC(=O)NCCCn1ccc2ccccc21 | 5.3 | 29.8 | -32.1 | 0.3 | 22.4 | -9.4 | /
Cc1c(NC(=O)Nc2ccc(F)cc2F)c(=O)n(-c2ccccc2)n1C | -5.4 | -11.5 | 7.5 | -8.7 | -3.7 | -2.0 | /
CC(=O)Nc1ccc(OS(=O)(=O)c2c(C)cc(C)cc2C)cc1 | 5.6 | 46.4* | -21.1 | -15.7 | 41.5 | 33.1 | 31.1*
C=CCn1c(=O)c(C(=O)NCCNCC)c(O)c2ccccc21 | 3.8 | -8.7 | 13.9 | -8.4 | 1.2 | 10.6 | /
Cc1sc(N2CCN(S(=O)(=O)c3ccc4c(c3)NC(=O)CO4)CC2)nc1-c1ccccc1 | 0.3 | 47.1* | -158.2 | 20.3 | -0.9 | 11.3 | -20.1
O=C(c1ccc(-c2cccc(C(F)(F)F)c2)o1)N1CCCCCCC1 | 6.0 | 40.8* | -6.9 | -0.6 | 33.2 | 12.8 | 29.6*
COc1cc(/C=C/C(=O)c2cccc([N+](=O)[O-])c2)cc(OC)c1OC | 19.7 | 53.5* | 21.3 | -12.8 | 47.6 | 12.9 | 41.2*
O=Cc1ccc(OCCCOc2cccc3cccnc23)cc1 | -0.4 | 38.7 | -7.8 | -13.0 | 36.0 | 14.2 | /
COc1ccc(-c2cc(C(=O)N3CCCCCC3)c3ccccc3n2)cc1 | / | 52.1* | 2.8 | / | 46.2 | 19.3 | 13.1
COc1ccc(C(NC(C)=O)c2cc(Cl)c3cccnc3c2O)cc1OC (stereo not given) | -27.1 | 40.2* | -27.6 | 54.8* | 18.6 | 15.8 | 28.9
O=C(CCN1CCCCC1)c1cccc(Cl)c1 | / | / | -35.1 | / | / | / | /
CC(C)(Oc1ccc(Cl)cc1)C(=O)NC1=NN(c2ccccc2)C(=O)C1 | 27.2 | 27.3 | 11.1 | 94.5* | 45.3 | 13.4 | /
Cc1[nH]c2ccccc2c1/C=N/NC(=S)NC(C)C | 0.0 | 39.4 | / | -7.2 | 46.6 | 39.8 | /
Cc1cc(F)ccc1NC(=O)CCc1ccc(S(=O)(=O)N2CCOCC2)cc1 | / | 0.9 | -1.2 | / | -2.7 | -12.9 | /
COc1ccc(NC(=O)CC2Sc3ncnn3C2=O)cc1 (stereo not given) | -10.2 | 36.9 | 8.7 | -1.5 | 15.8 | 19.8 | /

Screening data from PubChem BioAssay.
